Source: PubChem BioAssay (Paczesny and Yang Labs, IUPUI and University of Michigan)
ST2 inh: IL1RL1 inhibition | Q01638 | AlphaLISA ST2-Fc/biotin-IL-33 interaction, 1 h | inhibition, % for hits at 17 µM | 78,000 compounds, 2.3% hits; in the data active = inhibition above about 30%
Target sequence (Q01638 whole entry, looked up): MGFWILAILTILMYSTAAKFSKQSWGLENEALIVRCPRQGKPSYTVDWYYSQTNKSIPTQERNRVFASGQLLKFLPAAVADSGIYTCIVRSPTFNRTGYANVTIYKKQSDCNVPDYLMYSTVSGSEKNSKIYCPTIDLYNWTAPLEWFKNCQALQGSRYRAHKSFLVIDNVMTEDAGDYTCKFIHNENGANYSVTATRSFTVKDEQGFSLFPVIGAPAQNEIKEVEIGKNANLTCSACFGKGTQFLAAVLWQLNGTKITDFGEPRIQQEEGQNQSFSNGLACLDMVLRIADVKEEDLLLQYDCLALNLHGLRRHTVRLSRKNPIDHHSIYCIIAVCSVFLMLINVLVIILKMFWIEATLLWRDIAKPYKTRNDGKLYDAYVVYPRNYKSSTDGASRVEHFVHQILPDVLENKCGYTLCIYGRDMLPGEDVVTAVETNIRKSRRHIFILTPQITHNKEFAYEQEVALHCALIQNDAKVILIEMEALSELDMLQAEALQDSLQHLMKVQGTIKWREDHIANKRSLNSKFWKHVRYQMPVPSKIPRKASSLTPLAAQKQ
Large screens that a line does not name were inactive. This excerpt belongs to a sample that is enriched for hits.

CCSCCOC(=O)C1=C(C)NC2=C(C(=O)CC(C)(C)C2)C1c1ccc(F)cc1 (stereo unspecified)	none
Cc1ccccc1Cn1cc(C(=O)Nc2ccccc2C)ccc1=O	none
CN=C(NS(=O)(=O)c1cc(C)ccc1C)c1ccccc1	none
CC1=N/C(=C\c2ccc(Br)cc2)C(=O)O1	none
Cc1ccc(N2C(=O)c3ccc(C(=O)c4ccc(C(=O)O)cc4)cc3C2=O)cc1	none
CCCn1cnnc1CNC(=O)c1cn(Cc2ccccc2Cl)nn1	none
CCCCc1nc(SCC(=O)Nc2ncccn2)n[nH]1	none
C/C(=C\C(=O)c1ccc(Cl)cc1)Nc1ccccc1O	ST2 inh 30.0%
CCn1nc(C)c(NC(=O)CN2CCCC2c2cc(C(C)C)on2)c1C (stereo unspecified)	none
COc1ccc(N=Cc2cc3c(cc2O)OC(N)=C(C#N)C3c2cccc(F)c2)cc1 (stereo unspecified)	ST2 inh 33%
COc1ccc(CCNC(=O)C2CCN(S(=O)(=O)c3ccc(F)cc3)CC2)cc1OC	none
COc1ccc(NC(=O)c2cccc(Oc3ccc(C(F)(F)F)cc3[N+](=O)[O-])c2)cc1	none
COc1ccccc1C1CC(c2ccc(Cl)cc2Cl)Nc2nc(N)nn21 (stereo unspecified)	none
O=[N+]([O-])c1cc(C(F)(F)F)ccc1N1CCc2ccccc21	ST2 inh 68%
COc1cc(/C=C(\C#N)c2nc(-c3ccc(Br)cc3)cs2)ccc1O	ST2 inh 33%
COc1ccc(/C=C2\N=C(c3ccccc3Br)OC2=O)c(OC)c1OC	none
O=C(Nc1ccc2oc(-c3ccncc3)nc2c1)c1cccnc1	none
Cn1c(=O)c2c(-c3ccccc3)n(N)cc2n(C)c1=O	none
O=C(CSc1nc2ccccc2[nH]1)c1ccccc1	none
O=[N+]([O-])c1cccnc1N1CCOCC1	none
CC(C)(C)n1cnc2cc(NCc3ccccn3)ccc21	none
CCSc1nnc2c(n1)OC(c1ccccn1)Nc1ccc(Br)cc1-2 (stereo unspecified)	none
CC(C)C[C@@H]1N[C@H](C(=O)NCCN2CCOCC2)Cc2cn(Cc3ccccn3)c3cccc1c23	none
COc1cc(-c2nnc3n2C(C)(C)Cc2ccccc2-3)cc(OC)c1OC	none
O=C(c1ccc2c(c1)OCO2)N1CCN=C1SCc1cccc(Cl)c1	none
COc1cccc2cc(C(=O)NC(C)=O)c(=Nc3ccc(C(F)(F)F)cc3)oc12	none
CNC(=O)c1ccc(/C=C2\Sc3ccccc3N(Cc3ccc(F)cc3)C2=O)cc1	none
CCOc1ccc(-c2csc(NC(=O)c3ccc(OC)c(OC)c3)n2)cc1	none
Clc1ccc(-c2csc(=Nc3ccccc3)n2CCCN2CCOCC2)cc1	ST2 inh 64.0%
CC(=O)n1cc(/C=C2\N=C(c3cccc(C)c3)OC2=O)c2cc(Br)ccc21	none
CCC(=O)N1CCc2cc(Br)cc(S(=O)(=O)N3CCc4ccccc4C3)c21	none
Cc1nn(-c2ccccc2)c(C)c1NC(=O)NC1CCCN(C2CCCCCC2)C1 (stereo unspecified)	none
CC(C)N=C(NS(=O)(=O)c1cccs1)c1ccccc1	none
COc1ccc(C(=O)c2ccccc2)c(OCC(=O)N(C)C)c1	none
O=C(NCc1ccccc1Cl)C1CCN(Cc2c(F)cccc2Cl)CC1	none
CCC(=O)N1c2ccc(S(=O)(=O)NCCOC)cc2CC1C (stereo unspecified)	none
CSC1=N/C(=C\c2cc3c(cc2Br)OCO3)C(=O)S1	none
Cc1cc(C(F)(F)F)nc(CCNC(C)Cn2nc(C)cc2C)n1 (stereo unspecified)	none
COc1ccc2cc(-c3nc4ccccc4[nH]3)c(=Nc3ccc(C(N)=O)cc3)oc2c1	ST2 inh 35%
CN1C[C@@H](NC(=O)c2ccc(-c3ccccc3)cc2)C[C@H]1c1nc(-c2ccc(Cl)cc2)no1	none
N#CC1=C(N)Oc2cc(O)c(Cl)cc2C1c1ccc(F)cc1 (stereo unspecified)	none
O=C(O)c1cc2c3c(c1)C1C=CCC1C(c1ccccc1F)N3CC1CC=CC21 (stereo unspecified)	none
COc1ccc(Nc2cc(C)nc(N3CCN(S(=O)(=O)c4ccc(C)cc4C)CC3)n2)cc1	none
COc1cc(C2CC(=O)N(CC(=O)N3CCCC3)c3ccccc3S2)cc(OC)c1OC (stereo unspecified)	none
COc1ccccc1NC(=O)CCN1CCC(C(N)=O)CC1	none
CSc1nnc2c(n1)OC(c1ccco1)Nc1ccc(Br)cc1-2 (stereo unspecified)	none
Cn1c(=O)c2c(nc(CN3CCN(c4ccc(F)cc4)CC3)n2CC(N)=O)n(C)c1=O	none
O=C(O)c1cc2c3c(c1)C1C=CCC1C(c1cccc([N+](=O)[O-])c1)N3CC1CC=CC21 (stereo unspecified)	ST2 inh 40.0%
Cc1ccc(NC(=O)Cn2c(-c3ccc4c(c3)OCO4)cn(-c3ccccc3)c2=O)cc1	ST2 inh 31.0%
Cc1ccc(-c2nnc([C@H]3CCN(Cc4ccccc4C)C3)o2)cc1	none
O=S(=O)(NC1CCCCC1Sc1ccccn1)c1ccc(Cl)cc1 (stereo unspecified)	none
O=C(NC[C@H]1O[C@@H](CO)[C@@H](O)[C@H]1N1CCN(c2ccccc2)CC1)N1CCOCC1	none
CCc1ccc2nc(N3CCC(C(=O)NCCCN(CC)CC)CC3)sc2c1	none
CN(C)c1ccc(/C=C(\C#N)c2nc(-c3ccc(Br)cc3)cs2)cc1	ST2 inh 53%
COc1ccc(NC(=O)N[C@H]2CO[C@H]3[C@@H]2OC[C@@H]3n2cc(CN(C)Cc3ccccc3)nn2)cc1	none
c1ccc2c3c([nH]c2c1)CN(Cc1ccc2c(c1)OCO2)CC3	none
CC(=O)N(Cc1ccc([N+](=O)[O-])cc1)C(C)(C)C	none
COc1ccc(CCN=CC2=C(O)CC(c3ccccc3)CC2=O)cc1OC (stereo unspecified)	none
